Where “and” joins values, the source holds several entries; their conditions need not be identical. Identical values can stand only once. Records with an inconclusive call do not appear. Some compounds were tested as several samples or in several runs, with calls that do not always agree. Calls of active or inactive are those of the source. How the source made its calls, unless noted: active means hit-call score of the fitted dose curve at least 0.9, where 1 is the maximum; inconclusive means response in the unintended direction; inactive means score below 0.9.
Columns and labels:
[1] = target: Glucocorticoid receptor (Homo sapiens) (UniProt P04150); experiment: NVS_NR_hGR: NovaScreen (NVS) Nuclear Receptor Binding Assay for human Glucocorticoid Receptor (GR) (AID 2283363);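 further: activity is loss of specific radioligand binding signal relative to DMSO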
Outline: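 Cell-free radioligand binding with extracted receptor protein, read by filter-based scintillation counting 16 hours after dosing. Loss of specific signal versus DMSO baseline was scored. Primary screen ran in duplicate at 25 uM; actives were followed up in concentration series.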

[2] = target: Peroxisome proliferator-activated receptor gamma (Homo sapiens) (UniProt P37231); experiment: NVS_NR_hPPARg: NovaScreen (NVS) Nuclear Receptor Binding Assay for human Peroxisome Proliferator-activated Receptor gamma (PPARg) (AID 2283370)
Outline: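 Chemicals were tested first in duplicate at 25 uM, then in concentration series if active. Binding to cell-free PPARg protein was measured by fluorescence polarization after 2 h, with loss of signal scored against DMSO.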

[3] = target: human Norepinephrine Transporter (NET), SLC6A2 (gene 6530) (UniProt P23975); experiment: NVS_TR_hNET: NovaScreen (NVS) Transporter Assay for human Norepinephrine Transporter (NET) (AID 2283377);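 further: cell-free membrane protein extracted from CHO cells expressing human NET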
Outline: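 Radioligand binding to human NET in cell-free CHO-derived protein preparations, read by filter-based scintillation counting 1 hour after dosing. Loss of signal versus DMSO baseline indicated displacement; primary screening in duplicate at 25 uM, actives then titrated.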

[4] = target: Agonist Androgen Response Element (ARE), AR (gene 367) (UniProt P10275); experiment: OT_AR_ARELUC_AG_1440: Odyssey Thera (OT) 24-hour CHO-K1 Luciferase Assay for Agonist Androgen Response Element (ARE) (AID 2283379)
Outline: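 Seed CHO-K1 cells; dose compounds for 24 h; add D-luciferin plus ATP in PBS; read luminescence. Signal increase relative to vehicle defines agonist activity, with at least 3 replicate wells per sample.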

[5] = target: Estrogen receptor beta (Homo sapiens) (UniProt Q92731); experiment: OT_ER_ERbERb_1440: Odyssey Thera (OT) 24-hour HEK293T Protein-Complementation Assay for Estrogen Receptor-beta/-beta Homodimer (AID 2283380);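 further: fluorescence gain from ER beta LBD homodimer complementation read by laser scanning cytometry; scored as signal increase over DMSO baseline for both agonists and antagonists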
Outline: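 HEK293T cells stably expressing human ER-beta LBD (aa 310-547) PCA homodimer pair, dosed 24 h; formaldehyde-fixed, Draq5-stained. Readout: increase in nuclear (agonist) or nuclear plus cytoplasmic (antagonist) fluorescence intensity versus DMSO, gain-of-signal fitting.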

[6] = target: Estrogen receptor (Homo sapiens) (UniProt P03372); experiment: OT_ERa_GFPERaERE_0480: Odyssey Thera (OT) 8-hour HeLa Transcription Induction Assay for Estrogen Receptor (AID 2283381; active means hit-call score of the fitted dose curve at least 0.9, where 1 is the maximum; inactive means score below 0.9)
Outline: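 HeLa cells expressing GFP reporter under estrogen response element, imaged 8 h after dosing. GFP induction quantified by high-content fluorescence microscopy image analysis; gain of signal fitted versus DMSO.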

[7] = target: Estrogen receptor (Homo sapiens) (UniProt P03372); experiment: OT_ERa_GFPERaERE_0120: Odyssey Thera (OT) 2-hour HeLa Transcription Induction Assay for Estrogen Receptor (AID 2283382)
Outline: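 HeLa cells were dosed for 2 h, then GFP reporter induction was quantified by fluorescence microscopy with high-content image analysis. Gain of signal fitted against DMSO baseline.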

[8] = target: Bile acid receptor (Homo sapiens) (UniProt Q96RI1); experiment: OT_FXR_FXRSRC1_0480: Odyssey Thera (OT) 8-hour HEK293T Protein-Complementation Assay for Farnesoid X receptor/SRC-1 Co-activator (AID 2283383)
Outline: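 HEK293T protein-fragment complementation assay: FXR and SRC-1 coactivator are fused to reporter fragments, and their interaction restores a fluorescent reporter. Readout was taken 8 h after dosing, with gain of signal fit relative to DMSO.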

[9] = target: Bile acid receptor (Homo sapiens) (UniProt Q96RI1); experiment: OT_FXR_FXRSRC1_1440: Odyssey Thera (OT) 24-hour HEK293T Protein-Complementation Assay for Farnesoid X receptor/SRC-1 Co-activator (AID 2283384)
Outline: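 HEK293T cells, 24 h after chemical dosing. FXR–SRC-1 coactivator interaction read as fluorescence from protein-fragment complementation of a split reporter. Gain of signal fitted against DMSO baseline.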

[10] = target: Retinoic acid receptor RXR-alpha (Homo sapiens) (UniProt P19793); experiment: OT_NURR1_NURR1RXRa_0480: Odyssey Thera (OT) 8-hour HEK293T Protein Complementation Assay for Nurr1/retinoid X receptor (RXR) (AID 2283385)
Outline: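 HEK293T cells expressing Nurr1 and RXRα fused to reporter fragments (protein-fragment complementation); fluorescence measured 8 h after dosing. Gain of signal fitted relative to DMSO.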

[11] = target: Peroxisome proliferator-activated receptor gamma (Homo sapiens) (UniProt P37231); experiment: OT_PPARg_PPARgSRC1_0480: Odyssey Thera (OT) 8-hour Protein-Complementation Assay for Peroxisome Proliferator-activated Receptor Gamma / SRC-1 Co-activator (AID 2283387);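 further: nuclear to cytoplasmic split Venus YFP fluorescence ratio reporting PPARg SRC-1 interaction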
Outline: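 Read-out: 488 nm N/C fluorescence ratio from complemented Venus YFP fragments, ≥350 cells per image, gain-of-signal fitted against DMSO baseline. Fusions of PPARg/SRC-1 with IFP1/IFP2 expressed transiently in HEK293T; compounds applied 8 h.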

[12] = target: Nuclear receptor subfamily 1 group I member 2 (Homo sapiens) (UniProt O75469); experiment: NVS_NR_hPXR: NovaScreen (NVS) Nuclear Receptor Binding Assay for human Pregnane X Receptor (PXR) (AID 2283365);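 further: a drop in FRET signal versus DMSO baseline means the compound binds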
Outline: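 Human PXR protein, cell-free; compound added, incubated 2 h, TR-FRET read. Signal decrease vs DMSO = binding. Screened 25 uM duplicate, actives re-run as dilution series.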

[13] = target: rat Serotonin Transporter (SERT), Slc6a4 (gene 25553) (UniProt P31652); experiment: NVS_TR_rSERT: NovaScreen (NVS) Transporter Assay for rat Serotonin Transporter (SERT) (AID 2283375)
Outline: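 Filtration-based radiodetection quantified loss of specific radioligand binding in rat forebrain membranes after 1 hour of chemical exposure, relative to DMSO. Chemicals were first tested in duplicate at 25 uM.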

[14] = target: Retinoic acid receptor RXR-alpha (Homo sapiens) (UniProt P19793); experiment: OT_NURR1_NURR1RXRa_1440: Odyssey Thera (OT) 24-hour HEK293T Protein Complementation Assay for Nurr1/retinoid X receptor (RXR) (AID 2283386)
Outline: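 HEK293T protein-fragment complementation of Nurr1 and RXRα fused to reporter fragments; compounds 24 h. Fluorescence gain from reconstituted reporter fitted versus DMSO.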

[15] = target: human Adenosine Transporter (Adot), SLC29A1 (gene 2030) (UniProt Q99808); experiment: NVS_TR_hAdoT: NovaScreen (NVS) Transporter Assay for human Adenosine Transporter (Adot) (AID 2283368)
Outline: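 U937-derived membranes, cell-free radioligand binding, filter scintillation 1 h after dosing. 25 uM duplicate screen; hits (e.g. 30% inhibition) run in concentration-response up to 50 uM; loss of signal versus DMSO.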

[16] = tested on: guinea pig Dopamine Transporter (DAT), gene 100714898; experiment: NVS_TR_gDAT: NovaScreen (NVS) Transporter Assay for guinea pig Dopamine Transporter (DAT) (AID 2283369);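 further: active compounds lower bound radioligand signal relative to DMSO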
Outline: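 Scintillation counts of filter-retained radioligand report binding to guinea pig striatal membranes after 2 h. Activity scored as signal loss relative to DMSO, first at 25 uM in duplicate, then in concentration series to 50 uM.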

[17] = target: guinea pig Sigma Receptor, Non-selective Binding, SIGMAR1 (gene 100135589) (UniProt Q60492); experiment: NVS_OR_gSIGMA_NonSelective: NovaScreen (NVS) Nuclear Receptor Binding Assay for guinea pig Sigma Receptor, Non-selective Binding (AID 2283367)
Outline: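 Guinea pig brain membranes, cell-free radioligand binding; read 1 h after dosing by filter-based scintillation counting. Loss of signal vs DMSO baseline taken as displacement. Primary screen single concentration 25 uM in duplicate; actives retested in concentration series.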

[18] = target: rat Androgen Receptor (AR), Ar (gene 24208) (UniProt P15207); experiment: NVS_NR_rAR: NovaScreen (NVS) Nuclear Receptor Binding Assay for rat Androgen Receptor (AR) (AID 2283366)
Outline: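 Cell-free radioligand binding on extracts of prostate from testosterone-pretreated rats, read by filter-based scintillation counting 18 h after dosing. Loss of bound signal fitted positively versus DMSO; primary screen in duplicate at 25 uM, actives followed up in concentration series.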

Measured: AC50

Chain of Agonist Androgen Response Element (ARE), AR (gene 367) (P10275 whole entry, looked up): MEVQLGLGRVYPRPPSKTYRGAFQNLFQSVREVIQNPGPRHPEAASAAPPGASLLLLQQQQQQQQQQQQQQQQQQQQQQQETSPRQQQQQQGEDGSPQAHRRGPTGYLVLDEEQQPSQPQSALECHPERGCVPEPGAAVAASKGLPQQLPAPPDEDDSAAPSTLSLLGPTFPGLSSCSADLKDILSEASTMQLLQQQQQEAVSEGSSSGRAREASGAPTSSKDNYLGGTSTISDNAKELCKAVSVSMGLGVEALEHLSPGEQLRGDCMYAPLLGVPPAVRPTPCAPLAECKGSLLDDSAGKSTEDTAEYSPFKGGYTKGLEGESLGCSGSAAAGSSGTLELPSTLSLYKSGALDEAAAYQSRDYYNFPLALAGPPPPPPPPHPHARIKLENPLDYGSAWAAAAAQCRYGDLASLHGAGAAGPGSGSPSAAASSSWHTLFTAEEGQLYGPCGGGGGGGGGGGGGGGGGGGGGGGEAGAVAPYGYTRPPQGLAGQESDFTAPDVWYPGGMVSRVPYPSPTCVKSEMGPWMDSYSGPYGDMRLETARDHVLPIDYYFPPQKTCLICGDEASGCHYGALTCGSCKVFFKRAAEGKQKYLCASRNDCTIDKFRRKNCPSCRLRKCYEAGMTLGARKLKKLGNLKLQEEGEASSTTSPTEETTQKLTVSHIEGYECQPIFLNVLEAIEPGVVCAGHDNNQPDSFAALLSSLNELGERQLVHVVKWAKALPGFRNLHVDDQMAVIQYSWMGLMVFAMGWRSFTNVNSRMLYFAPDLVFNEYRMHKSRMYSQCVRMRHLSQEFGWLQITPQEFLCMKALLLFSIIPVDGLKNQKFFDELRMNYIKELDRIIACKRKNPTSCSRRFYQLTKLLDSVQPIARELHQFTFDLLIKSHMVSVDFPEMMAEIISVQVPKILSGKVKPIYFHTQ
Chain of human Norepinephrine Transporter (NET), SLC6A2 (gene 6530) (P23975 whole entry, looked up): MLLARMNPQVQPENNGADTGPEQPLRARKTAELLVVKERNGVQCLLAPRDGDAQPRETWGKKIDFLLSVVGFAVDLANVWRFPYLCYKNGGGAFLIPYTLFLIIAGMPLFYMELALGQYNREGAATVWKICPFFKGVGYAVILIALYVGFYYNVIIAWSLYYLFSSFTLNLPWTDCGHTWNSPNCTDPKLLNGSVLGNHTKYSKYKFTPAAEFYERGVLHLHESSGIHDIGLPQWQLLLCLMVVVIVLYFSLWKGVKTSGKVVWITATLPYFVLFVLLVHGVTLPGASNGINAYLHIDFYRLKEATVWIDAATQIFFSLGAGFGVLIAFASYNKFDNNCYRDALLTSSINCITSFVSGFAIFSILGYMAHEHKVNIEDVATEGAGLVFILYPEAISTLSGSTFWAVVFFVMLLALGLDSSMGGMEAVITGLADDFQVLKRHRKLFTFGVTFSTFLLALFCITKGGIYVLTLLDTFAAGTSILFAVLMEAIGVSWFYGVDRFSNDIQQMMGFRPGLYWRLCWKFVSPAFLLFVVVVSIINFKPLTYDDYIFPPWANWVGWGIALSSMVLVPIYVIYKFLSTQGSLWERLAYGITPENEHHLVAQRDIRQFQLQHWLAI
Chain of Estrogen receptor (Homo sapiens) (P03372 whole entry, looked up): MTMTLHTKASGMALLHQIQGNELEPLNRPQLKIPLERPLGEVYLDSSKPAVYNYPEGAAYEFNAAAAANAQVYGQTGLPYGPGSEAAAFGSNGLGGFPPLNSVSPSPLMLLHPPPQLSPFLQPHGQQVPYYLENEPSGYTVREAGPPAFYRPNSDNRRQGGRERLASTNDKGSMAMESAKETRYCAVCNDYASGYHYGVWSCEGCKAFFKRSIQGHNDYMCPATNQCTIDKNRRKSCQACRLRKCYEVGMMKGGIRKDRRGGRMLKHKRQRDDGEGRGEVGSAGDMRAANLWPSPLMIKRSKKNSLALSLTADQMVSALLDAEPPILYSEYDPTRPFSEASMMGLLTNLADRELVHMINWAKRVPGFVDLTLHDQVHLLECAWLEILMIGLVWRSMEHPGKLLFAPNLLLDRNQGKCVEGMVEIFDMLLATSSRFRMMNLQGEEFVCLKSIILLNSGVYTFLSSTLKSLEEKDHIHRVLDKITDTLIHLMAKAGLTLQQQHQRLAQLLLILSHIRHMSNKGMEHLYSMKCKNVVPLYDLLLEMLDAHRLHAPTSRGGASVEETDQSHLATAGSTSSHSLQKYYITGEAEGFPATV
Chain of Glucocorticoid receptor (Homo sapiens) (P04150 whole entry, looked up): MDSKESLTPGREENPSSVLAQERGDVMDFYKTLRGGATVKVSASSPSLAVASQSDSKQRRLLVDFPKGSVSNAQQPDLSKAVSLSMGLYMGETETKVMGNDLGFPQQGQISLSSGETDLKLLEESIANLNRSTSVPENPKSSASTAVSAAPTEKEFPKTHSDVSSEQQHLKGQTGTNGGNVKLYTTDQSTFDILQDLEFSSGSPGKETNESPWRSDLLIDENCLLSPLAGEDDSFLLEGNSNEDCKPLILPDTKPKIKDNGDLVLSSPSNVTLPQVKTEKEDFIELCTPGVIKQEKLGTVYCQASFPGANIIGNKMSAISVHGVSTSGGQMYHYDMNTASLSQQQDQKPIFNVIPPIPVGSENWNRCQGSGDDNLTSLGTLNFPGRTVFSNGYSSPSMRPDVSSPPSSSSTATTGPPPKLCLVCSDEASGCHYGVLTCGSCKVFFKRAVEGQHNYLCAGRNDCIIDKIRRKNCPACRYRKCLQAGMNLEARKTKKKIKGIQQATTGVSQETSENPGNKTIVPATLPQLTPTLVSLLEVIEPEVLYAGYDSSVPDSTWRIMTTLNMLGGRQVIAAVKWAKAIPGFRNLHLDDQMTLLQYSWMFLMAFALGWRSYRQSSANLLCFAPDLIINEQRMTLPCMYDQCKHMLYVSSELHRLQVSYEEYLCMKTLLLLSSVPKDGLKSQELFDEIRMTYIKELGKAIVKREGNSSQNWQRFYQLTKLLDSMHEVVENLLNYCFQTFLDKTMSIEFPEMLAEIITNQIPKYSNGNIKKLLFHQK
Chain of Peroxisome proliferator-activated receptor gamma (Homo sapiens) (P37231 whole entry, looked up, the tested form may be a part): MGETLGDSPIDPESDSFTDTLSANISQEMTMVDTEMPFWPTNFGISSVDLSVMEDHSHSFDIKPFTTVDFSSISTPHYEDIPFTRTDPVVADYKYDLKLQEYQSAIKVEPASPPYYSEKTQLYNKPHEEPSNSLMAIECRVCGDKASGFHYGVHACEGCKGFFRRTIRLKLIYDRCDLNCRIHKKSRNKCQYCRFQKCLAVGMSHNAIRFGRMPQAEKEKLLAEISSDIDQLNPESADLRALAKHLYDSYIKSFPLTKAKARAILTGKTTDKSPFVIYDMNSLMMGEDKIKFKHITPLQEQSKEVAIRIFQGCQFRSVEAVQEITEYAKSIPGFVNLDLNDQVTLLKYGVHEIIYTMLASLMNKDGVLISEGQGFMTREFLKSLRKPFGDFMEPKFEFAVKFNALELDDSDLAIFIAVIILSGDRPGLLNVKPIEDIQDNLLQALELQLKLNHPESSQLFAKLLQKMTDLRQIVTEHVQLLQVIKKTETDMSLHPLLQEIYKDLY
Chain of Bile acid receptor (Homo sapiens) (Q96RI1 whole entry, looked up, the tested form may be a part): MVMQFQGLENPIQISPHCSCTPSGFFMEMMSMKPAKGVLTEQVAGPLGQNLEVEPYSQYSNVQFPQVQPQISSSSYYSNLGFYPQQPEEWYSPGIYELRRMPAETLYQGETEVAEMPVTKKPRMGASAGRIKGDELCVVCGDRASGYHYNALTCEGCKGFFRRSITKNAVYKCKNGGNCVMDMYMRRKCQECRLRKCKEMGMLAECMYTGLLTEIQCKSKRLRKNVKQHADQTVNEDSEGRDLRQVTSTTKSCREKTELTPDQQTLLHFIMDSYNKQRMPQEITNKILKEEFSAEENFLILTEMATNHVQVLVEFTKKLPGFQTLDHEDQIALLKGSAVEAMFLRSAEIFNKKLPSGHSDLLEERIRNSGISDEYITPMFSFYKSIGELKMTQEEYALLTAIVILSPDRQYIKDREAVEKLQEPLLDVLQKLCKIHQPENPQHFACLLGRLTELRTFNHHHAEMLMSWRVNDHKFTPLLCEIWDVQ
Chain of Estrogen receptor beta (Homo sapiens) (Q92731 whole entry, looked up, the tested form may be a part): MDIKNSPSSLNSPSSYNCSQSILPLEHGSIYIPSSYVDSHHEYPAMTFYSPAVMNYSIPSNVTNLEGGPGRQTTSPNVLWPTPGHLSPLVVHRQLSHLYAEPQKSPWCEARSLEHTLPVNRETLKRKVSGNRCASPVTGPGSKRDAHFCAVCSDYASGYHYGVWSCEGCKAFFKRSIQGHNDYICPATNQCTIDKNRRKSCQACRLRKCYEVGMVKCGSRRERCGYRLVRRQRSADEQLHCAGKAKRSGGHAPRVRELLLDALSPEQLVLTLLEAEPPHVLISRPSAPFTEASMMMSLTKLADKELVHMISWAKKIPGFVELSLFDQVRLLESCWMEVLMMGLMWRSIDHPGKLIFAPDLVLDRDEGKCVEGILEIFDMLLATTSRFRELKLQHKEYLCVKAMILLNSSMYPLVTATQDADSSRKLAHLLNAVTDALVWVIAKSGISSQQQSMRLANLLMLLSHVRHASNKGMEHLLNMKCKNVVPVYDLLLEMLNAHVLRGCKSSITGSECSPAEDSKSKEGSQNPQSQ
Chain of Retinoic acid receptor RXR-alpha (Homo sapiens) (P19793 whole entry, looked up, the tested form may be a part): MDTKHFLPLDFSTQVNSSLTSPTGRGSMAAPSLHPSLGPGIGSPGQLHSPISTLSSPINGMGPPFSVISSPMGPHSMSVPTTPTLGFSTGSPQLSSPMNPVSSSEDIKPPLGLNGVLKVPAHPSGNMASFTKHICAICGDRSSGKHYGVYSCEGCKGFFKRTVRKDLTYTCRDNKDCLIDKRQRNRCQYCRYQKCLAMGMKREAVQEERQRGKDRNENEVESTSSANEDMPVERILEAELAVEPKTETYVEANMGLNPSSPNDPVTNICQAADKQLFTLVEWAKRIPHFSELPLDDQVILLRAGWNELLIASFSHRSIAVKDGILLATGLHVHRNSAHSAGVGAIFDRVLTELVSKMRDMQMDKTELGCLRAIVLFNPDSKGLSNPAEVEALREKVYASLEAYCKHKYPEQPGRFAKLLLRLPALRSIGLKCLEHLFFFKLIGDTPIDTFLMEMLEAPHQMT

Nc1cccc2c(N)cccc12
active: [1] 13.4 µM | [3] 14.3 µM
inactive: [2] | [4] | [5] | [6] | [7] | [8] | [9] | [10] | [11]

CCCCCCCC(=O)O
inactive: [12] | [13] | [10] | [14] | [11]
active: [5] 21.3 µM | [6] 22.1 µM

O=C(O)Cc1cc(I)c(Oc2cc(I)c(O)c(I)c2)c(I)c1
active: [1] 5.56 µM and 109 nM | [2] 43.8 nM and 1.53 nM and 9.65 µM | [3] 10.1 µM | [6] 44.5 µM | [7] 48.3 µM | [10] 11.6 µM | [14] 6.55 µM | [11] 10.6 µM
inactive: [15] | [16] | [5]

c1ccc2c(c1)ccc1ccccc12
inactive: [17] | [4] | [6] | [8] | [9] | [10] | [11]

CCCOC(=O)c1ccc(O)cc1
inactive: [16] | [2] | [8] | [10] | [14] | [11]
active: [3] 9.32 µM | [5] 8.13 µM | [6] 27.6 µM | [9] 58.5 µM

CCCCCCCCCCCCCC[N+](C)(C)C
active: [1] 6.85 µM and 29.1 µM | [17] 0.558 µM | [13] 41.5 µM | [3] 3.12 µM
inactive: [6] | [11]

CCCCCCCCCCCCc1ccccc1S(=O)(=O)O
inactive: [4] | [5] | [9] | [11]
active: [1] 2.47 µM | [18] 3.66 µM | [16] 37 µM | [2] 194 nM | [3] 9.86 µM | [6] 96 µM | [8] 92.9 µM | [10] 76 µM and 80.5 µM

C#C[C@]1(O)CC[C@H]2[C@@H]3CCC4=CC(=O)CC[C@@H]4[C@H]3CC[C@@]21C
active: [5] 29.3 µM and 30.3 µM and 22.2 µM
inactive: [12] | [2] | [5] | [10] | [11]

NC(=O)N1C(=O)C(C(=O)c2cc(Cl)cs2)c2cc(F)c(Cl)cc21 (configuration not stated)
active: [1] 19.6 µM | [18] 6.36 µM | [2] 5350 nM | [3] 25 µM | [9] 81.9 µM | [10] 13.2 µM
inactive: [4] | [5] | [6] | [8] | [10] | [11]
